# Measurements reported in PubChem BioAssay (NCATS).
# “And” between values parts separate entries of the source, which are not always exact repeats. Equal values may be shown once. Results filed as inconclusive are left out. Entries that show only a call come without a potency. Some compounds were tested as several samples or in several runs, with calls that do not always agree. The source made the active and inactive calls. Calls come from the whole dose curve; as a rule, active = well fitted curve in the direction sought with a large enough effect; inconclusive = small, poorly fitted or top-dose-only effect, or another doubt; inactive = no such curve, though single readings can be large; an effect the other way counts as inactive or inconclusive.
# What was measured:
# [1] = tested on: CRL-7250; assay: Cytotoxic Profiling of Annotated Libraries Using Quantitative High-Throughput Screening (AID 1296008); details: Five cell lines viability, CellTiter-Glo ATP luminescence, 48-72 h; max response: stronger effect = lower value; note: nearly all actives have a fitted effect of over 60% in size
# In short: (§1)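 Cells exposed to compounds for 48 or 72 hr at 37 degrees Celsius. Viability read as ATP-coupled luminescence with CellTiter-Glo after 10 min at room temperature.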
# [2] = tested on: HEK293; assay: as above; details: Five cell lines viability, CellTiter-Glo ATP luminescence, 48-72 h; max response: stronger effect = lower value
# In short: as §1
# [3] = tested on: HaCat; assay: as above; details: Five cell lines viability, CellTiter-Glo ATP luminescence, 48-72 h; max response: stronger effect = lower value
# In short: as §1
# [4] = tested on: KB-3-1; assay: as above; details: Five cell lines viability, CellTiter-Glo ATP luminescence, 48-72 h; max response: stronger effect = lower value
# In short: as §1
# [5] = tested on: NIH3T3; assay: as above; details: Five cell lines viability, CellTiter-Glo ATP luminescence, 48-72 h; max response: stronger effect = lower value
# In short: as §1
# [6] = tested on: MCC-13; assay: qHTS assay to identify novel small-molecules to repurpose for Merkel cell carcinoma treatment (AID 1296009); details: MCC and control cell lines, CellTiter-Glo viability, 72 h; series mostly up to 46 µM; note: nearly all actives have a fitted effect of over 60% in size
# In short: (§2)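 Cells were treated for 72 hr at 37 degree celsius with compounds in 8- or 11-point dose response. Viability was read by CellTiter-Glo luminescence, normalized to no-cell (cytotoxicity) and DMSO controls.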
# [7] = tested on: MKL-1; assay: as above; details: MCC and control cell lines, CellTiter-Glo viability, 72 h; series mostly up to 46 µM
# In short: as §2
# [8] = tested on: MKL-2; assay: as above; details: MCC and control cell lines, CellTiter-Glo viability, 72 h; series mostly up to 46 µM
# In short: as §2
# [9] = tested on: UISO; assay: as above; details: MCC and control cell lines, CellTiter-Glo viability, 72 h; series mostly up to 46 µM
# In short: as §2
# [10] = tested on: WaGa; assay: as above; details: MCC and control cell lines, CellTiter-Glo viability, 72 h; series mostly up to 46 µM
# In short: as §2
# [11] = tested on: C33A; assay: Primary qHTS to identify gynecologic anti-cancer compounds using libraries of approved drugs and bioactive compounds (AID 1345084); details: Gynecologic cancer cell panel viability, ATPlite luminescence, 48 h; series mostly up to 57.5 µM; note: nearly all actives have a fitted effect of over 55% in size
# In short: (§3)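 ATP-based viability (ATPlite), 1,000 cells/well, 16 h pre-incubation, 48 h compound at 37 C, 5% CO2, 15 min RT before read.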
# [12] = tested on: CAOV3; assay: as above; details: Gynecologic cancer cell panel viability, ATPlite luminescence, 48 h; series mostly up to 57.5 µM
# In short: as §3
# [13] = tested on: Es-2; assay: as above; details: Gynecologic cancer cell panel viability, ATPlite luminescence, 48 h; series mostly up to 57.5 µM
# In short: as §3
# [14] = tested on: MCC-26; assay: qHTS assay to identify novel small-molecules to repurpose for Merkel cell carcinoma treatment (AID 1296009); details: MCC and control cell lines, CellTiter-Glo viability, 72 h; series mostly up to 46 µM; note: nearly all actives have a fitted effect of over 60% in size
# In short: as §2
# [15] = tested on: CASKI; assay: Primary qHTS to identify gynecologic anti-cancer compounds using libraries of approved drugs and bioactive compounds (AID 1345084); details: Gynecologic cancer cell panel viability, ATPlite luminescence, 48 h; series mostly up to 57.5 µM; note: nearly all actives have a fitted effect of over 55% in size
# In short: as §3
# [16] = tested on: HACAT; assay: qHTS assay to identify novel small-molecules to repurpose for Merkel cell carcinoma treatment (AID 1296009); details: MCC and control cell lines, CellTiter-Glo viability, 72 h; at 44.8 µM (top of the series) unless noted; note: nearly all actives have a fitted effect of over 60% in size
# In short: as §2
# [17] = tested on: NIH3T3; assay: as above; details: MCC and control cell lines, CellTiter-Glo viability, 72 h; at 44.8 µM (top of the series) unless noted
# In short: as §2
# [18] = tested on: TAB165; assay: qHTS profiling for inhibitors of Plasmodium falciparum proliferation (AID 504749); note: nearly all actives have a fitted effect of over 60% in size; details: P. falciparum in erythrocytes, SYBR Green DNA, 72 h; series mostly up to 28.7 µM
# In short: (§4)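 P. falciparum-infected erythrocytes (0.3% parasitemia, 2.5% hematocrit) incubated with compound 72 h at 37 C, 5% CO2. Parasite DNA detected by SYBR Green after lysis, overnight at room temperature; normalised to 0.29 uM artemisinin and DMSO.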
# [19] = tested on: W2; assay: as above; details: P. falciparum in erythrocytes, SYBR Green DNA, 72 h; series mostly up to 28.7 µM
# In short: as §4
# Potency is the fitted concentration of half-maximal effect.
smiles,measurement,setting,value
NC1(c2ccc(-c3nc4ccn5c(=O)[nH]nc5c4cc3-c3ccccc3)cc2)CCC1,max response,[1],-3.3% (inactive)
same,Potency,[2],3.32 µM (active) and 2.37 µM (active) and 3.26 µM (active)
same,Potency,[3],25.9 µM (active)
same,max response,[3],-15.1% (inactive)
same,Potency,[4],16.4 µM (active)
same,max response,[5],-6.67% (inactive)
same,Potency,[6],inactive
same,Potency,[7],20.9 µM (active)
same,Potency,[8],13.3 µM (active)
same,Potency,[9],13.2 µM (active)
same,Potency,[10],16.6 µM (active) and 26.6 µM (active)
same,Potency,[11],inactive
same,Potency,[12],inactive
same,Potency,[13],inactive
Nc1nc(=S)c2[nH]cnc2[nH]1,Potency,[1],18.8 µM (active)
same,Potency,[2],3.76 µM (active) and 9.35 µM (active)
same,Potency,[3],1.5 µM (active) and 4.69 µM (active)
same,Potency,[4],5.17 µM (active) and 3.66 µM (active) and 1.32 µM (active)
same,Potency,[5],841 nM (active) and 3.32 µM (active)
same,Potency,[6],4.22 µM (active)
same,Potency,[14],20.9 µM (active)
same,Potency,[7],2.37 µM (active) and 23.5 µM (active)
same,Potency,[8],7.5 µM (active)
same,Potency,[9],1.33 µM (active)
same,Potency,[10],3.35 µM (active) and 10.5 µM (active)
same,Potency,[15],3.55 µM (active)
same,Potency,[13],7.08 µM (active)
O=C(NCC1CN(c2ccc(N3CCOCC3=O)cc2)C(=O)O1)c1ccc(Cl)s1 (stereo not given),outcome,[1],inactive
same,max response,[2],-28.8% (inactive)
same,outcome,[3],inactive
same,max response,[4],-19.6% (inactive)
same,max response,[5],3.35% (inactive)
same,outcome,[5],inactive
same,outcome,[16],inactive
same,Potency,[6],inactive
same,Potency,[14],inactive
same,Potency,[7],inactive
same,Potency,[8],inactive
same,outcome,[17],inactive
same,Potency,[9],inactive
same,Potency,[10],inactive
same,Potency,[11],inactive
same,Potency,[12],inactive
same,Potency,[15],inactive
same,Potency,[13],inactive
CCN1CCCC1CNC(=O)c1cc(S(N)(=O)=O)ccc1OC (stereo not given),outcome,[1],inactive
same,max response,[2],-9.26% (inactive)
same,max response,[3],2.07% (inactive)
same,outcome,[4],inactive
same,max response,[5],-4.16% (inactive)
same,Potency,[6],inactive
same,Potency,[7],inactive
same,Potency,[8],inactive
same,Potency,[9],inactive
same,Potency,[10],inactive
O=C(O)c1ccc(-n2nc(-c3ccccc3O)nc2-c2ccccc2O)cc1,max response,[3],2.92% (inactive)
same,outcome,[3],inactive
same,outcome,[16],inactive
same,Potency,[6],inactive
same,Potency,[14],inactive
same,Potency,[10],16.8 µM (active)
same,Potency,[12],inactive
same,Potency,[15],inactive
CCCc1nc(C)c2c(=O)[nH]c(-c3cc(S(=O)(=O)N4CCN(CC)CC4)ccc3OCC)nn12,Potency,[11],inactive
same,Potency,[12],inactive
same,Potency,[15],inactive
same,Potency,[13],inactive
CC(=O)[C@H]1CC[C@H]2[C@@H]3CCC4=CC(=O)CC[C@]4(C)[C@H]3CC[C@]12C,Potency,[2],16.6 µM (active)
same,max response,[5],-0.969% (inactive)
same,Potency,[6],inactive
same,Potency,[14],inactive
same,Potency,[7],inactive
CCOC(=O)[C@H](CCc1ccccc1)N[C@H]1CCc2ccccc2N(CC(=O)O)C1=O,max response,[1],-7.52% (inactive)
same,Potency,[2],18.7 µM (active)
same,outcome,[3],inactive
same,max response,[4],4.39% (inactive)
same,outcome,[16],inactive
same,Potency,[6],inactive
same,Potency,[14],inactive
same,Potency,[7],inactive
same,Potency,[9],inactive
same,Potency,[10],inactive
same,Potency,[15],inactive
same,Potency,[13],inactive
C[C@@H]1C[C@H]2[C@@H]3CCC4=CC(=O)C=C[C@]4(C)[C@@]3(Cl)[C@@H](O)C[C@]2(C)[C@@]1(OC(=O)c1ccco1)C(=O)CCl,max response,[1],-41.7% (inactive)
same,max response,[3],-15.9% (inactive)
same,max response,[4],4.51% (inactive) and 5.24% (inactive)
same,Potency,[6],inactive
same,Potency,[14],inactive
same,Potency,[7],16.6 µM (active)
same,Potency,[8],29.9 µM (active) and 18.7 µM (active)
same,Potency,[9],20.9 µM (active)
same,Potency,[10],16.6 µM (active)
same,Potency,[11],inactive
same,Potency,[12],inactive
same,Potency,[15],inactive
NC(N)=NC(N)=NCCc1ccccc1,Potency,[18],inactive
same,Potency,[19],inactive
same,Potency,[12],inactive
CC1(C)[C@H](C(=O)O)N2C(=O)C[C@H]2S1(=O)=O,Potency,[11],inactive
same,Potency,[12],inactive
same,Potency,[15],inactive
same,Potency,[13],inactive
Oc1c(Cl)cc(Cl)c2cccnc12,Potency,[18],10 µM (active)
same,max response,[4],-16.3% (inactive)
same,Potency,[5],23.7 µM (active)
same,Potency,[6],inactive
same,Potency,[14],inactive
same,Potency,[7],5.31 µM (active)
same,Potency,[8],3.76 µM (active)
same,Potency,[9],13.3 µM (active)
same,Potency,[10],11.9 µM (active)
same,Potency,[15],inactive
same,Potency,[13],20 µM (active)
CN1CCCC(n2nc(Cc3ccc(Cl)cc3)c3ccccc3c2=O)CC1 (stereo not given),Potency,[19],6.01 µM (active)
same,max response,[3],3.73% (inactive)
same,outcome,[3],inactive
same,max response,[4],-6.94% (inactive) and -2.19% (inactive)
same,max response,[5],5% (inactive)
same,outcome,[16],inactive
same,Potency,[6],inactive
same,Potency,[7],1.48 µM (active)
same,Potency,[8],15 µM (active) and 418 nM (active)
same,Potency,[9],13.2 µM (active)
same,Potency,[10],0.296 µM (active)
same,Potency,[11],inactive
same,Potency,[12],inactive
same,Potency,[15],inactive
CC[C@H](C)C(=O)O[C@H]1C[C@@H](C)C=C2C=C[C@H](C)[C@H](CC[C@@H]3C[C@@H](O)CC(=O)O3)[C@H]21,Potency,[18],inactive
same,Potency,[1],2.66 µM (active) and 13.2 µM (active) and 3.17 µM (active)
same,max response,[2],-37.5% (inactive)
same,Potency,[3],11.8 µM (active)
same,max response,[5],-16.3% (inactive)
same,Potency,[6],21.1 µM (active)
same,Potency,[7],23.7 µM (active) and inactive
same,Potency,[9],9.44 µM (active) and 20.9 µM (active)
same,Potency,[10],inactive
same,Potency,[11],inactive
same,Potency,[12],inactive
same,Potency,[15],inactive
same,Potency,[13],inactive
CCCCCCNC(=O)n1cc(F)c(=O)[nH]c1=O,Potency,[18],10 µM (active)
same,Potency,[19],4.78 µM (active)
same,Potency,[2],7.5 µM (active) and 13.2 µM (active)
same,max response,[3],-37.7% (inactive)
same,max response,[4],-8.63% (inactive) and -17% (inactive)
same,Potency,[5],1.5 µM (active) and 3.72 µM (active)
same,Potency,[6],inactive
same,Potency,[14],inactive
same,Potency,[7],inactive
same,Potency,[8],inactive
same,Potency,[11],inactive
same,Potency,[12],inactive
same,Potency,[15],inactive
CN1CCN(c2c(F)cc3c(=O)c(C(=O)O)cn(CCF)c3c2F)CC1,Potency,[18],inactive
same,Potency,[19],inactive
same,Potency,[11],inactive
same,Potency,[12],inactive
same,Potency,[15],inactive
same,Potency,[13],inactive
